Over roughly 8,300 sequences, “log2 fold change of degron read counts, EGFP-low vs EGFP+ sorted cells (limma voom), compound-induced degradation” has its median near -1.1; the highest 2% begin near 3.2. The list comes from a sample in which the highest values are over-represented; it also holds similar and randomly drawn sequences.
T1: CRBN, Q96SW2
T1 chain: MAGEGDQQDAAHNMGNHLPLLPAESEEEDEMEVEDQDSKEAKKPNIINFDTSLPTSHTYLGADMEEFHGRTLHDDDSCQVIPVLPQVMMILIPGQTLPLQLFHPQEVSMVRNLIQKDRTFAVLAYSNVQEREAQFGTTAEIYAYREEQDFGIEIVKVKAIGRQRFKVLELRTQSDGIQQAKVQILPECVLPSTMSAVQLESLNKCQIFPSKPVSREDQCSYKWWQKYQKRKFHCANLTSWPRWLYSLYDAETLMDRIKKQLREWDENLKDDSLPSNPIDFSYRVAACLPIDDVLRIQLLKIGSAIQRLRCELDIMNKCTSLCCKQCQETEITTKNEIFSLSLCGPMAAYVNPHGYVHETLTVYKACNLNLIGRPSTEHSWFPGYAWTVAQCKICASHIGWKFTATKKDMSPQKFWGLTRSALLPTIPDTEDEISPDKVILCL


Biological target: T1, CRBN, Q96SW2
Test: log2 fold change of degron read counts, EGFP-low vs EGFP+ sorted cells (limma voom), compound-induced degradation; higher = more compound-induced degradation of the degron-EGFP fusion; degrons are variants of IKZF1/3 zinc finger 2; compound dose not given here
Settings: Jurkat, 18 h
[1] = compound: compound 19 (5-tert-butyl-thalidomide)
[2] = compound: compound 22 (5-morpholino-thalidomide)
[3] = compound: compound 33 (diphenyl IMiD analogue)
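Also: pooled lentiviral library of zinc finger degron-EGFP fusions in mCherry-positive Jurkat cells, FACS-sorted after compound exposure, with degron abundance counted by next-generation sequencing.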

Sequence | log2 fold change of degron read counts [1] | log2 fold change of degron read counts [2] | log2 fold change of degron read counts [3] | log2 fold change of degron read counts (compound: thalidomide)
LDCEICGFLCTQKGNLLRHIKL [46L_47D_49E_50I_52G_53F_54L_55C_67L_, Q9UKT9] | -0.807 | -1.38 | -0.989 | -0.479
FACPQCGAFFTQKGNLLRHIKL [46F_47A_49P_50Q_52G_53A_54F_55F_67L_, Q9UKT9] | -0.715 | -2.49 | -1.05 | -1.87
FWCNQCGAEFTQKGNLLRHIKL [46F_47W_49N_50Q_52G_53A_54E_55F_67L_, Q9UKT9] | -1.48 | -2.56 | -2.24 | -2.85
FGCEICGRGFTQKGNLLRHIKL [46F_47G_49E_50I_52G_53R_54G_55F_67L_, Q9UKT9] | -1.02 | -2.46 | -2.04 | -2.19
LGCEICGFCCTQKGNLLRHIKL [46L_47G_49E_50I_52G_53F_54C_55C_67L_, Q9UKT9] | -0.15 | -0.36 | -0.974 | -0.994
FKCEVCGAHFTQKGNLLRHIKL [46F_47K_49E_50V_52G_53A_54H_55F_67L_, Q9UKT9] | -2.01 | -3.17 | -2.55 | -1.68
LNCPICGFNCTQKGNLLRHIKL [46L_47N_49P_50I_52G_53F_54N_55C_67L_, Q9UKT9] | 0.0324 | -0.534 | -0.051 | 0.589
FTCEVCGAMFTQKGNLLRHIKL [46F_47T_49E_50V_52G_53A_54M_55F_67L_, Q9UKT9] | -0.151 | 0.976 | 1.67 | 1.62
FCCEVCGAMFTQKGNLLRHIKL [46F_47C_49E_50V_52G_53A_54M_55F_67L_, Q9UKT9] | 1.54 | 1.34 | 1.7 | 0.852
FWCEVCGAMFTQKGNLLRHIKL [46F_47W_49E_50V_52G_53A_54M_55F_67L_, Q9UKT9] | 3.14 | 3.46 | 2.23 | 0.316
FQCNICGANFTQKGNLLRHIKL [46F_47Q_49N_50I_52G_53A_54N_55F_67L_, Q9UKT9] | -0.813 | 0.399 | 1.05 | 3.08
FYCNQCGRCFTQKGNLLRHIKL [46F_47Y_49N_50Q_52G_53R_54C_55F_67L_, Q9UKT9] | -1.93 | -2.09 | -1.97 | -2.28
LTCNQCGFKCTQKGNLLRHIKL [46L_47T_49N_50Q_52G_53F_54K_55C_67L_, Q9UKT9] | -2.23 | -1.85 | -2.34 | -1.79
FGCPICGRIFTQKGNLLRHIKL [46F_47G_49P_50I_52G_53R_54I_55F_67L_, Q9UKT9] | 3.47 | 1.77 | 0.585 | -0.161
FGCPICGAIFTQKGNLLRHIKL [46F_47G_49P_50I_52G_53A_54I_55F_67L_, Q9UKT9] | 3.81 | 2.51 | 2.55 | 0.986
FKCPICGAIFTQKGNLLRHIKL [46F_47K_49P_50I_52G_53A_54I_55F_67L_, Q9UKT9] | -2.31 | -3.23 | -3.09 | -1.63
FSCPICGRIFTQKGNLLRHIKL [46F_47S_49P_50I_52G_53R_54I_55F_67L_, Q9UKT9] | -0.412 | -0.447 | 1.06 | 0.174
FYCPICGAIFTQKGNLLRHIKL [46F_47Y_49P_50I_52G_53A_54I_55F_67L_, Q9UKT9] | 2.75 | 2.82 | 1.86 | 0.386
FQCPICGAIFTQKGNLLRHIKL [46F_47Q_49P_50I_52G_53A_54I_55F_67L_, Q9UKT9] | -0.241 | 3.26 | 2.84 | 3.79
FVCPICGAIFTQKGNLLRHIKL [46F_47V_49P_50I_52G_53A_54I_55F_67L_, Q9UKT9] | -0.598 | 0.358 | 1.51 | 1.69
FSCPICGAIFTQKGNLLRHIKL [46F_47S_49P_50I_52G_53A_54I_55F_67L_, Q9UKT9] | 1.58 | 1.34 | 2.26 | 0.935
FTCPICGRIFTQKGNLLRHIKL [46F_47T_49P_50I_52G_53R_54I_55F_67L_, Q9UKT9] | -1.75 | -0.494 | 0.959 | 1.17

Source: the supplement of paper PMC12645437, “Orthogonal IMiD-Degron Pairs Induce Selective Protein Degradation in Cells” (ACS Chemical Biology, 2025)
